According to PubChem BioAssay (NCI):
This is part of a sample that, as a whole, favours compounds with a hit. Of some 79,000 tested, about 15% had one in any assay. Rule as the data show it: active = growth inhibition above about 70%; inactive = the rest. Where a SMILES comes first, the peptide text is derived from it. The star is where a group is joined. Boc = CC(C)(C)OC(=O)*; Bn = c1ccc(C*)cc1

What was measured:
[1] = NCI Yeast Anticancer Drug Screen. Data for the rad50 strain (AID 155);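 also: 0% = growth of vehicle-only cultures of the same strain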; conditions: S. cerevisiae rad50 strain growth inhibition; at 50.0 µM; stronger effect = higher value
How it was run: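 Yeast carrying a defined DNA repair defect were exposed to test compounds, and growth was compared with vehicle-treated controls to give percent inhibition.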

[2] = NCI Yeast Anticancer Drug Screen. Data for the mec2-1 strain (AID 157); conditions: S. cerevisiae mec2-1 strain, at 50.0 µM, stronger effect = higher value
How it was run: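 Cells of the genetically defined mec2-1 yeast strain are incubated with test compound. Inhibition of growth is calculated against vehicle-treated controls.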

[3] = NCI Yeast Anticancer Drug Screen. Data for the sgs1 mgt1 strain (AID 161);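 also: 0% = growth of cultures given vehicle only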; conditions: S. cerevisiae sgs1 mgt1 strain, at 50.0 µM, stronger effect = higher value
How it was run: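 Read-out: growth inhibition vs vehicle controls. Cells: mutant yeast strain deficient in DNA damage repair.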

[4] = NCI Yeast Anticancer Drug Screen. Data for the cln2 rad14 strain (AID 165);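 also: 0% = growth equal to vehicle treated cultures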; conditions: S. cerevisiae cln2 rad14 strain, at 50.0 µM, stronger effect = higher value
How it was run: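 The screen exposed genetically defined yeast (cln2 rad14) to test compounds and scored growth inhibition relative to vehicle-treated controls.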

[5] = NCI Yeast Anticancer Drug Screen. Data for the bub3 strain (AID 167); conditions: S. cerevisiae bub3 mutant strain, at 50.0 µM, stronger effect = higher value
How it was run: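 Compounds were applied to a genetically altered yeast strain carrying a cell-cycle control defect. Growth inhibition was scored against vehicle-treated controls.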

[6] = NCI Yeast Anticancer Drug Screen. Data for the mlh1 rad18 strain (AID 175); conditions: S. cerevisiae mlh1 rad18 strain growth inhibition; at 50.0 µM; stronger effect = higher value
How it was run: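 Compound-treated yeast growth, normalised to vehicle controls. Strain bears defined DNA repair mutations.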

Measured: growth inhibition

O=C1CC(NC(=O)C(F)(F)F)c2c(Br)sc(N3CCNCC3)c21 (stereo not given)
inactive: [1] 6.05% | [2] 12.1% | [3] -25.2% | [4] -2.2% | [5] -2.65% | [6] -30.4%

CC1(C)CCCC2(C)C(C(=O)O)C3CCC45OC3(CC12)OC(=O)C4C1(C)CCCC(C)(C)C1CC5=O (stereo not given)
inactive: [1] 2.15% | [2] 5.65% | [3] -0.9% | [4] 2.85% | [5] -2.1% | [6] 9.25%

Nc1nc(N)c2nc(-c3ccc(N(CCO)CCO)cc3)c(N)nc2n1
inactive: [1] -13.1% | [2] -14.8% | [3] -11.9% | [4] -34.9% | [5] 3.15% | [6] -15.9%

Cc1ccc2nc(C)cn2c1
inactive: [1] -0.05% | [2] 7.7% | [3] -1.15% | [4] 14.3% | [5] 10.7% | [6] 2.3%

CC(C)(C)Nc1ccc([N+](=O)[O-])cc1[N+](=O)[O-]
inactive: [1] 26.4% | [2] -21.9% | [3] 6.6% | [4] 7.95% | [5] 25.2% | [6] -10.7%

CCOC1OC(C(O)CO)C(O)C1O (stereo not given)
inactive: [1] -16.9% | [2] -18.8% | [3] 5.25% | [4] -39.9% | [5] -18% | [6] -17%

Clc1ccc(C2SCCS2)c(Cl)c1
inactive: [1] 56.8% | [2] 28.2% | [3] 59.1% | [4] 31.8% | [5] 33.8% | [6] 38.5%

NCCCc1ccc(C(=O)O)cc1
inactive: [1] -23.8% | [2] 1.85% | [3] -0.5% | [4] -40.2% | [5] 5.85% | [6] 7.75%

O=C(O)C1CCC(=O)N1Cc1ccccc1 (stereo not given)
inactive: [1] 1.35% | [2] -5.5% | [3] -7.75% | [4] -18% | [5] -7.05% | [6] -8.35%

CN1c2ccc(C3N(C(=O)C(F)(F)F)C=CN3C(=O)C(F)(F)F)cc2Sc2cc(C3N(C(=O)C(F)(F)F)C=CN3C(=O)C(F)(F)F)ccc21
inactive: [1] -3.65% | [2] 1.15% | [3] -2% | [4] -6.9% | [5] 1.05% | [6] 19.9%

Fc1ccc(C2(c3ccc(F)cc3)CCCO2)cc1
inactive: [1] 4.4% | [2] -22.4% | [3] -6.15% | [4] 25.7% | [5] -4.1% | [6] 6.2%

O=S(=O)(O)n1ccnc1 (tested in a mixture with another compound)
inactive: [1] 20.9% | [2] 12.3% | [3] 1.3% | [4] -27.9% | [5] 14.7% | [6] 18.4%

COC(=O)c1cc(-c2ccc(N)cc2)c2c(=O)n(-c3ccccc3)[nH]c2n1
inactive: [1] 26.1% | [2] 19% | [3] 30.9% | [4] -0.65% | [5] -1.4% | [6] 6.45%

O=C(O)c1n[nH]c2ccccc12
inactive: [1] 8.5% | [2] -14.1% | [3] 3.75% | [4] 5.6% | [5] -5.7% | [6] -9.85%

COc1cc2ccc1-c1cc(ccc1O)CC1c3cc4c(cc3CCN1C)Oc1c(OC)cc3c(c1O4)C(C2)N(C)CC3 (stereo not given)
inactive: [1] 1% | [2] -7.15% | [3] -18.5% | [4] -1.7% | [5] -6.15% | [6] 0.25%

O=C(O)CO.[NH2-].[NH2-].[Pt+2]
inactive: [1] -10.1% | [2] -17.8% | [3] -4.85% | [4] -14.9% | [5] -20.2% | [6] -18.2%

CCC(=O)C1C(=O)CC(=O)C(C)C1c1ccccc1OC (stereo not given)
inactive: [1] -14.8% | [2] -6.6% | [3] 4.5% | [4] 38.5% | [5] 27.8% | [6] 10.4%

CCN(CC)CC(C)C(O)(Cc1ccccc1)c1ccc(Cl)cc1 (stereo not given)
inactive: [1] 21.4% | [2] 17.6% | [3] 27.9% | [4] 33.5% | [5] 10.1% | [6] 17.4%

O=C(Nc1ccc2c(c1)Cc1cccc(F)c1-2)C(F)(F)F
inactive: [1] 4.7% | [2] -1.45% | [3] 2.9% | [4] -1.5% | [5] 36.7% | [6] 7.3%

CCOc1c(N=Nc2ccc(Cl)cc2Cl)c(C)nn1C(N)=S
inactive: [1] -16.2% | [2] 0.15% | [3] 11.1% | [4] -43.8% | [5] -24.2% | [6] 17.5%

Cc1ccc(N=NC2=C3Sc4ccccc4N=C2N(c2ccc(Br)cc2)C(=S)N3c2ccc(Cl)cc2)cc1
inactive: [1] -8.6% | [2] -3.35% | [3] -21.4% | [4] 18.9% | [5] -3.4% | [6] 1.05%

CCOC(=O)CC1(O)C(=O)N(Cc2ccccc2)c2ccccc21 (stereo not given)
inactive: [1] 15.6% | [2] -0.15% | [3] 7.55% | [4] 0.4% | [5] 19.8% | [6] -15.1%

COC(=O)c1ccccc1C1CN=NC12Cc1cc(C)ccc1C2=O (stereo not given)
inactive: [1] -3.25% | [2] 14.2% | [3] -10.4% | [4] -34.4% | [5] -3.5% | [6] -14.8%

C(/C=C/C=C/Nc1ccc(N=Nc2ccccc2)cc1)=Nc1ccc(N=Nc2ccccc2)cc1
inactive: [1] -32.8% | [2] -38% | [3] -26.3% | [4] -1.65% | [5] -25.8% | [6] -30%

CC(OC(C)C(N)=O)C(N)=O (stereo not given)
inactive: [1] -0.05% | [2] 0.55% | [3] -5.8% | [4] -3.05% | [5] 4.9% | [6] -1.15%

COC(=O)[C@@]1(NC(=O)C(CC(=O)OC(C)(C)C)NC(=O)OC(C)(C)C)C[C@H]1C (stereo not given in full)
inactive: [1] -48.8% | [2] -28.6% | [3] -33.2% | [4] 6.15% | [5] -3.25% | [6] -14%

CCOc1c(OC)cc(-c2nc3n(n2)C(=O)C(CC)S3)cc1OC (stereo not given)
inactive: [1] -15.6% | [2] -17.4% | [3] -41.3% | [4] -4.85% | [5] -3.65% | [6] -4.2%

COC(=O)C(CC(C)C)NC(=O)CNC(=O)C(Cc1ccc(OCc2ccccc2)cc1)NC(=O)C(COCc1ccccc1)NC(=O)OC(C)(C)C (stereo not given) (Boc-S(Bn)Y(Bn)GL-OMe; configuration not given here)
inactive: [1] -26.8% | [2] -22.6% | [3] -23.8% | [4] 11.8% | [5] 2.65% | [6] -10.5%

Nc1ccn([C@@H](C=O)C[C@@H](C=O)CO)c(=O)n1
inactive: [1] -3.45% | [2] -0.85% | [3] 14.8% | [4] 19.3% | [5] 11.2% | [6] -45.6%

CC(C)C(/C=C/c1ccc(Br)cc1)=N\NC(N)=O
inactive: [1] -14.1% | [2] -29.2% | [3] -40.8% | [4] -13.9% | [5] -18.1% | [6] -18.9%

Cc1ccccc1-n1c(=S)[nH]c2c(sc(=O)n2-c2ccccc2C)c1=O
inactive: [1] 3.95% | [2] -7.9% | [3] 0.8% | [4] 17.6% | [5] 0.1% | [6] -11.4%

COC(=O)C(=O)C(/C=N/C(=S)NC1CCCCC1)=C(\O)c1ccc(F)cc1
inactive: [1] -32.3% | [2] -24.7% | [3] -8.5% | [4] -5.05% | [5] -15.8% | [6] -2.7%

CN(C)CCN(C=O)CCN(C)C
inactive: [1] 9.85% | [2] 3.95% | [3] 4.5% | [4] -9.1% | [5] 0.6% | [6] -0.2%

O/N=C(/c1ccccc1)C1CCCCC1
inactive: [1] 20.7% | [2] -1.05% | [3] 13% | [4] -0.15% | [5] -8.5% | [6] 10.3%

Cc1ccc(S(=O)(=O)NCCC(=O)O)cc1
inactive: [1] -1.75% | [2] -11.1% | [3] -9.65% | [4] -9.3% | [5] -3.3% | [6] -4.85%

O=C(NC(Cc1ccccc1)C(=O)N1CCOCC1)c1ccccc1 (stereo not given)
inactive: [1] 6.1% | [2] 12.6% | [3] -1.35% | [4] 3.2% | [5] 1.85% | [6] -0.35%

O=C1CSCCO1
inactive: [1] -7.3% | [2] -27.4% | [3] -3.6% | [4] -37% | [5] 1.05% | [6] -7%

N#CC1(Nc2ccc(Cl)cc2)CCCC1
inactive: [1] 5.6% | [2] 2.4% | [3] -6.5% | [4] -15.6% | [5] 13.8% | [6] 3.1%

CN1C(=O)CCSC1=S
inactive: [1] 3.55% | [2] -12.1% | [3] -4.7% | [4] -18.6% | [5] 14.4% | [6] -2.05%

CCCCCCCCCCCCCCCCCCOCCOCCOCCOCCO
inactive: [1] -21.7% | [2] -10.3% | [3] -23.5% | [4] -43.5% | [5] -3.25% | [6] -19.5%
